Compound activity from PubChem.
Most compounds without a hit are left out; they make up all but 22% or so of the library.
E-sel TNF inh = TNF alpha driven E-selectin expression inhibition. actives 0.71% (n = 120,000). AID 1246. HUVEC TNFa-induced E-selectin immunofluorescence, high content. inhibition, % at 2 µM;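 active = inhibition above the batch mean plus 3 SD, and confirmed as a hit on visual image review, cut at about 43% in these data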
F-actin modifier = modifiers of cytoskeleton assembly; actives 0.18% (n = 91,000); AID 836; inhibition, % at 2 µM; HUVEC TNFa F-actin phalloidin imaging, high content;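 active = inhibition above the batch mean plus 3 SD and confirmed as a hit by visual image inspection, cut at about 30% in these data, passing the limit was not always enough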
CYP2C9 inhib = human CYP2C9 inhibition; CYP2C9 Supersomes, luciferin-H conversion, luminescence; inhibition, % at 5 µM; AID 777; actives 20% (n = 96,000); P11712;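 active = blocking of liver enzyme CYP2C9 beyond about 50% at 5 µM, limit read from the data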
CYP2C19 inhib = inhibitors of human CYP2C19; P33261; CYP2C19 Supersomes, luciferin-H EGE luminescence, 30 min; inhibition, % at 5 µM; actives 21% (n = 96,000);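 active = CYP2C19 inhibition above a set limit at 5 µM in the primary screen, cut at about 50% in these data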
Target sequence (P33261 whole entry, looked up): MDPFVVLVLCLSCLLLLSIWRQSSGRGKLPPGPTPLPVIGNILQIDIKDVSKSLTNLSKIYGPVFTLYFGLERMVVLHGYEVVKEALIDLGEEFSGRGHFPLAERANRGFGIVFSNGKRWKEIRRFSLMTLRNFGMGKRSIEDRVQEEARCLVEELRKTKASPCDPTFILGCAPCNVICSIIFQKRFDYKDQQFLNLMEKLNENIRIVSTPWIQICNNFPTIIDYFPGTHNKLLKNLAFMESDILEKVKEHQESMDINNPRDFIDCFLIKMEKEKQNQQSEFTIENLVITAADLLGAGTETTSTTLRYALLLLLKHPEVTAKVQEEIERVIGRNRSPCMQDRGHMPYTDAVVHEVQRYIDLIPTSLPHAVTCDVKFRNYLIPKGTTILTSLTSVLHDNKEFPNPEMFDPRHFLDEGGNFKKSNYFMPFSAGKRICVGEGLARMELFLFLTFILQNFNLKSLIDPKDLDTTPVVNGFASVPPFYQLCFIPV
CYP2C19 act = cytochrome P450 2C19 (human) activation | P33261 | recombinant CYP2C19, luciferin-H EGE luminescence; hits give high values; 0 = fully inhibited enzyme, 1 = untreated enzyme | activation factor at 5 µM | 96,000 tested, under 10 active;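 active = activation factor of at least 2 at 5 µM in the primary screen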
CYP2C9 act = activators of human CYP2C9; recombinant CYP2C9, luciferin-H conversion, luminescence; hits give high values; factor 1 = untreated enzyme, 0 = blocked; activation factor at 5 µM; actives 1.4% (n = 96,000); P11712;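 active = activation factor of 2 or more for CYP2C9 at a 5 µM dose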
A number is an active result; - = inactive; . = not tested or not shown.

SMILES	E-sel TNF inh	F-actin modifier	CYP2C9 inhib	CYP2C19 inhib	CYP2C19 act	CYP2C9 act
O=C(Nc1ccc(S(=O)(=O)NCC2CCCO2)cc1)c1cnccn1 (stereo not drawn)	-	.	.	.	.	.
Cc1ccc(N(CC(=O)NCc2ccc3c(c2)OCO3)S(=O)(=O)c2c(C)noc2C)cc1	.	-	57	98	-	-
CCNc1nc(NC(C)C)nc(OCCOC(=O)Nc2ccccc2)n1	-	-	.	.	.	.
C/C(=N\NC(=O)c1cccc(F)c1)c1ccc(Br)s1	-	-	-	-	-	-
COc1ccc(S(=O)(=O)N(C)CC(=O)Nc2ccc(F)cc2)cc1	-	-	-	-	-	2.2
COc1cccc(NS(=O)(=O)c2nc3nc(C)cc(C)n3n2)c1	-	-	-	-	-	-
CC1(C)C2CCC1(C)C(NC(=O)CCN1CCCCC1)C2 (stereo not drawn)	-	-	62	-	-	-
CC1Oc2ccccc2N(CC(=O)NCc2cccs2)C1=O (stereo not drawn)	-	.	.	.	.	.
Cn1c(CNc2ccccc2O)nc2ccccc21	.	-	-	70	-	-
C=CCSc1nc(NC)c2sccc2n1	-	-	-	-	-	2.5
CCCCCCN1CC(O)=C(c2ccccc2)C1=N	-	-	-	-	-	-
CCOc1ccc(-c2nc(C#N)c(NC3CC3)o2)cc1	-	-	-	69	-	-
Cn1c(C(=O)NCc2ccccc2)cc2oc3ccccc3c21	-	-	90.9	52.2	-	-
Cc1ccc(Cl)c2c1NC(=O)C2(O)CC(=O)c1ccc(Br)cc1 (stereo not drawn)	-	-	-	61	-	-
Cc1ccc(N/C(CSC(N)=O)=N/S(=O)(=O)c2ccccc2)cc1	-	-	-	-	-	-
O=C(c1ccc2c(c1)OCO2)C1CCCN(C(=O)NCc2ccccc2)C1 (stereo not drawn)	-	.	.	.	.	.
O=C(CSC1=NCCS1)Nc1ccc(S(=O)(=O)N2CCCCCC2)cc1	.	-	62.4	-	-	-
O=C(NN=C1c2ccccc2-c2ccccc21)c1ccccn1	-	-	-	-	-	-
CC1C(=O)CC(c2ccco2)NC1c1ccco1 (stereo not drawn)	-	-	-	69	-	-
COc1ccc(C(C)=O)c(Oc2nc(CN3CCOCC3)nc3scc(-c4cccs4)c23)c1	-	-	51.2	-	-	-
O=C(c1ccc(CS(=O)(=O)c2ccc(Br)cc2)o1)N1CCCC1	.	.	-	-	-	-
O=C(c1cc2ccccc2oc1=O)N1CCN(C(=O)C2CCCO2)CC1 (stereo not drawn)	-	-	-	-	-	-
O=C(CSc1ccc(-c2ccncc2)nn1)N1CCCCC1	-	.	.	.	.	.
COc1ccc(C2CCCN2C(=O)Nc2ccc(C)c(C)c2)cc1OC (stereo not drawn)	-	-	-	76	-	-
COc1ccccc1CNC(=O)CSc1nnc2ccc(-c3cccnc3)nn12	84	.	.	.	.	.
SMILES	E-sel TNF inh	F-actin modifier	CYP2C9 inhib	CYP2C19 inhib	CYP2C19 act	CYP2C9 act
C=CCn1c(N)c(C(=O)Nc2ccccc2OC)sc1=S	.	-	85	78	-	-
COc1ccc(N2CCN(C(=O)Cc3cccs3)CC2)cc1	-	-	-	54	-	-
COc1ccc(-c2ocnc2C(=O)N2CCN(C(c3ccccc3)c3ccccc3)CC2)cc1	-	.	.	.	.	.
COc1cccc(CSc2nc3sc(C)c(C)c3c(=O)n2Cc2ccco2)c1	.	-	78	56	-	-
Cc1cc(NC(=O)CSc2nc3c(c(=O)n2CCc2ccccc2)SC(C)C3)no1 (stereo not drawn)	-	.	-	-	-	-
c1ccc(CN2CCN(c3ncccn3)CC2)nc1	-	-	-	54	-	-
COc1cc(CC(=O)OCC(=O)Nc2ncc(Cl)cc2Cl)cc(OC)c1OC	-	-	-	67	-	-
O=C(NCc1cccc(F)c1)c1ccc(N2C(=O)Cn3c(cc4sccc43)C2=O)cc1	-	.	.	.	.	.
Cc1cc2nc(C)c(Cc3ccccc3)c(=O)n2[nH]1	.	-	-	-	-	2.3
O=C(NCc1ccco1)C(c1ccc(F)cc1)N(C(=O)Cc1cccs1)c1cccnc1 (stereo not drawn)	-	.	.	.	.	.
Cc1cccc(C)c1NC(=O)CNCC(=O)N(C)C	-	.	.	.	.	.
Clc1ccc(CNCCC2=CCCCC2)cc1	-	-	-	100	-	-
CN(C)c1ccc(C2CC(=O)NC3=C2C(=O)CC(C)(C)C3)cc1 (stereo not drawn)	-	-	-	61	-	-
CC(=O)c1cccc(NC(=O)C2CCN(S(=O)(=O)c3ccc(F)cc3)CC2)c1	-	-	63	53	-	-
